In the library only some 2.8% were active in any assay of this set; here they are far more common.
Pol eta inh-1 – qHTS for Inhibitors of Polymerase Eta. DNA polymerase eta (Homo sapiens), Q9Y253. recombinant Pol eta, fluorescent DNA replication assay. Potency, µM (doses to about 114 µM), for the others: at the top dose activity change, negative = inhibition, hits mostly inhibitors. 390,000 compounds, 1.2% hits. AID 588591, 2011; note: potency is the fitted concentration of half-maximal effect; % is set by controls: 0 for no effect and ±100 for the full control effect
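Pol eta (10 nM) was preincubated with compounds for 15 min at room temperature, after which fluorescent replication substrate (50 nM final) was added to start the reaction. Fluorescence was read kinetically at 0 and 10 min.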
FEN1 inhibitor – qHTS Assay for the Inhibitors of Human Flap endonuclease 1 (FEN1) | Recombinant FEN1 flap cleavage, fluorescence, 15 min | P39748 | Potency, µM (top dose mostly 114 µM), inactives show at the top dose activity change, negative = inhibition, most hits filed as inhibitors | 390,000 compounds, 0.35% hits; note: potency is the fitted concentration of half-maximal effect; % is set by controls: 0 for no effect and ±100 for the full control effect; nearly all actives have a fitted effect of over 65% in size
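Concentration–response screening of FEN1 (10 nM): 15 min compound preincubation at room temperature, reaction started with 50 nM substrate and read at 0 and 15 min. Corrected, normalized data were fitted by a four-parameter Hill equation.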
Pol beta inh – qHTS Assay for Inhibitors of DNA Polymerase Beta. Pol beta primer extension/strand displacement, fluorescence kinetic. Potency, µM (top dose mostly 114 µM), without a hit: at the highest dose activity change, negative = inhibition, usual class: inhibitors. P06746. 340,000 compounds, 1.3% hits; note: potency is the fitted concentration of half-maximal effect; % is set by controls: 0 for no effect and ±100 for the full control effect
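Pol beta (10 nM) was preincubated with compound for 15 min at room temperature. The reaction was then started with 50 nM substrate and read immediately and after a further 10 min at room temperature.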
PI5P4K alpha inh – qHTS for Inhibitors of phosphatidylinositol 5-phosphate 4-kinase (PI5P4K); max response, %; Phosphatidylinositol 5-phosphate 4-kinase type-2 alpha (Homo sapiens), P48426; AID 652105, 2013; PI5P4Kalpha enzyme, ADP-Glo luminescence, 60 min; stronger effect = lower value; 330,000 compounds, 1.2% hits; active = max response of -50% or lower; inconclusive = between -30% and -50%; inactive = -30% or higher; note: value at the top dose of about 77 µM; % is set by controls: 0 for no effect and ±100 for the full control effect
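ADP-Glo luminescence end-point read after a 60 min room-temperature kinase reaction of PI5P4Kalpha plus substrate, initiated with ATP at 5 microM final. Buffer: 0.038 M HEPES pH 7.4, EGTA, 0.1% CHAPS, 5% DMSO.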
Pol iota inh – qHTS for Inhibitors of Polymerase Iota; DNA polymerase iota (Homo sapiens), Q9UNA4; Pol iota fluorescent replication assay, 10 min; Potency, µM (top dose mostly 115 µM), inactives show at the top dose activity, negative = inhibition, usual class: inhibitors; 390,000 compounds, 1% hits; AID 588590, 2011; note: potency is the fitted concentration of half-maximal effect
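Pol iota at 10 nM preincubated 15 min with compounds at room temperature; reaction started with fluorescent substrate, 50 nM final. Fluorescence read kinetically at 0 and 10 min; buffer-only wells as negative control.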
Pol kappa inh-1 – qHTS for Inhibitors of Polymerase Kappa. DNA polymerase kappa (Homo sapiens), Q9UBT6. purified Pol kappa, fluorescent DNA synthesis assay, 10 min. Potency, µM (series often up to 107 µM), inactives show at the top dose activity, negative = inhibition, hits mostly inhibitors. 400,000 compounds, 0.53% hits; note: potency is the fitted concentration of half-maximal effect; % is set by controls: 0 for no effect and ±100 for the full control effect
Target sequence (Q9UBT6 whole entry, looked up): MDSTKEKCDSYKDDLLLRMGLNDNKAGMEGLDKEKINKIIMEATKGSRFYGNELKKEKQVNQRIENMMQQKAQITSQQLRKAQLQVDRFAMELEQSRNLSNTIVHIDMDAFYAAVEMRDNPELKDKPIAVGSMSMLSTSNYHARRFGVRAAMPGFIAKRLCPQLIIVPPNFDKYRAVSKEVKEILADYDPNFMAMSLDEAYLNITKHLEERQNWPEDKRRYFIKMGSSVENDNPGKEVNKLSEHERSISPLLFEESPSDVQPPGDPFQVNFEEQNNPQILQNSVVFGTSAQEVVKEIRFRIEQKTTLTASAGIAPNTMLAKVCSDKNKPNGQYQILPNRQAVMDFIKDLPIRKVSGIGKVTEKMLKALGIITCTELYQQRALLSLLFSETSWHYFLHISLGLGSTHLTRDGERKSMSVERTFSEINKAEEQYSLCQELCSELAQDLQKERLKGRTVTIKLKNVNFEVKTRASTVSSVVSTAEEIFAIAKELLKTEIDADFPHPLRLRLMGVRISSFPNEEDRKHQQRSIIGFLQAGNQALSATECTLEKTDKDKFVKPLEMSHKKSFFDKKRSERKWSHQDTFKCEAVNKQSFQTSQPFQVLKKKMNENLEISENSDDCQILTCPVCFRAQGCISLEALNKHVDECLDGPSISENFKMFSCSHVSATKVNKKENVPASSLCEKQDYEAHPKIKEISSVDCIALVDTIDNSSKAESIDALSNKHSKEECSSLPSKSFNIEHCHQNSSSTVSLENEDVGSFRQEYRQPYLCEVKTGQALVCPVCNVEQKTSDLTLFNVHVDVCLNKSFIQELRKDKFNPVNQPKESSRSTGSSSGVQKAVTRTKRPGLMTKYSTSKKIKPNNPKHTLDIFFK
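Enzyme at 10 nM met test compounds for 15 min at room temperature. Substrate addition (50 nM final) began the reaction, which was monitored by fluorescence at 0 and 10 min.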
Pol kappa inh-2 – qHTS for Inhibitors of Polymerase Kappa: Confirmatory Assay for Cherry-picked Compounds; shares compounds with Pol eta inh-1; purified Pol-kappa, fluorescent strand-displacement substrate; Potency, µM, actives largely listed as inhibitors; 920 compounds, 76% hits; AID 720501, 2013; note: potency is the fitted concentration of half-maximal effect
Pol eta inh-2 – qHTS for Inhibitors of Polymerase Eta: Confirmatory Assay for Cherry-picked Compounds; Pol eta primer extension, TAMRA/BHQ fluorescence, 10 min; Potency, µM, most hits filed as inhibitors; 2,600 compounds, 64% hits; shares compounds with Pol eta inh-1; note: potency is the fitted concentration of half-maximal effect
ADP-Glo interf – qHTS for Inhibitors of PI5P4K: ADP-Glo counter assay; shares compounds with PI5P4K alpha inh; ADP-Glo detection counter-screen, luciferase luminescence, no enzyme; Potency, µM (titrated, usually from 76.9 µM), without a hit: at the highest dose activity change, negative = inhibition, actives largely listed as inhibitors; 1,100 tested, under 10 active
Active calls of the source: *; [ ] = another dose, or the depositor's remark. Unless noted, calls come from the whole dose curve; as a rule, active = well fitted curve in the direction sought with a large enough effect; inconclusive = small, poorly fitted or top-dose-only effect, or another doubt; inactive = no such curve, though single readings can be large; an effect the other way counts as inactive or inconclusive.

Results for Cc1ccc(C)c(NC(=O)CSc2nnc(C3CCCCC3)o2)c1 ?
Pol eta inh-1: -10%; FEN1 inhibitor: 2%; Pol beta inh: 1%; PI5P4K alpha inh: 3; Pol iota inh: 72%; Pol kappa inh-1: -18%

What do the screens show for `O=C(c1ccc2nc(-c3ccco3)c(-c3ccco3)nc2c1)N1CCN(c2ncccn2)CC1`?
Pol eta inh-1: inconclusive; FEN1 inhibitor: -15%; Pol beta inh: 40µM*; PI5P4K alpha inh: -53*; Pol iota inh: inconclusive; Pol kappa inh-1: inconclusive; Pol eta inh-2: inconclusive; ADP-Glo interf: -4%

Results for CCCCNC(=O)c1ccc2nc(-c3ccco3)c(-c3ccco3)nc2c1 ?
Pol eta inh-1: 14µM*; FEN1 inhibitor: 40µM*; Pol beta inh: 20µM*; PI5P4K alpha inh: -73*; Pol iota inh: inconclusive; Pol kappa inh-1: 8.9µM*; Pol kappa inh-2: 21*; Pol eta inh-2: inconclusive; ADP-Glo interf: -10%

What do the screens show for `CN(c1ccccc1C(=O)O)S(=O)(=O)c1ccc2c3c(cccc13)C(=O)N2`?
Pol eta inh-1: 13µM*; FEN1 inhibitor: inconclusive; Pol beta inh: 13µM*; PI5P4K alpha inh: -56*; Pol iota inh: inconclusive; Pol kappa inh-1: 79µM*; Pol eta inh-2: inconclusive; ADP-Glo interf: -3%

Results for COc1ccccc1CNS(=O)(=O)c1cc(C)ccc1OC ?
Pol eta inh-1: -21%; FEN1 inhibitor: 5%; Pol beta inh: 5%; PI5P4K alpha inh: 3; Pol iota inh: 23%; Pol kappa inh-1: 1%

How did O=C(COC(=O)CCC(=O)c1ccc(Cl)cc1)NCc1ccco1 do in these assays?
Pol eta inh-1: 25µM*; FEN1 inhibitor: -3%; Pol beta inh: 35µM*; PI5P4K alpha inh: -52*; Pol iota inh: 45µM*; Pol kappa inh-1: inconclusive; Pol eta inh-2: 76*; ADP-Glo interf: 0%

Results for Cc1csc(NC(=O)CSc2sc3c(O)cc(=O)[nH]c3c2C#N)n1 ?
Pol eta inh-1: 18µM*; FEN1 inhibitor: 50µM*; Pol beta inh: 45µM*; PI5P4K alpha inh: -81*; Pol iota inh: 7.9µM*; Pol kappa inh-1: 28µM*; Pol kappa inh-2: inconclusive; Pol eta inh-2: inconclusive; ADP-Glo interf: 5%

What do the screens show for `COc1ccc(NC(=O)CSc2sc3c(O)cc(=O)[nH]c3c2C#N)c(OC)c1`?
Pol eta inh-1: 22µM*; FEN1 inhibitor: 32µM*; Pol beta inh: 1.6µM*; PI5P4K alpha inh: -65*; Pol iota inh: 2.5µM*; Pol kappa inh-1: inconclusive; Pol kappa inh-2: inconclusive; Pol eta inh-2: inconclusive; ADP-Glo interf: -8%

What do the screens show for `COc1ccc(C2=CC3=C(Br)C(=O)C(C)(OC(=O)c4cccs4)C(=O)C3=CO2)cc1` (stereo unspecified)?
Pol eta inh-1: 40µM*; FEN1 inhibitor: inconclusive; PI5P4K alpha inh: -70*; Pol iota inh: inconclusive; Pol kappa inh-1: inconclusive; Pol eta inh-2: inconclusive; ADP-Glo interf: 3%

What do the screens show for `O=c1[nH]c2cc3c(cc2cc1CN(Cc1ccccc1)Cc1nnnn1Cc1ccco1)OCCO3`?
Pol eta inh-1: inconclusive; FEN1 inhibitor: -19%; Pol beta inh: 32µM*; PI5P4K alpha inh: -54*; Pol iota inh: 18µM*; Pol kappa inh-1: inconclusive; ADP-Glo interf: 10%

What do the screens show for `O=C(COc1cc(F)ccc1[N+](=O)[O-])NCCCc1ccccc1`?
Pol eta inh-1: -11%; FEN1 inhibitor: 3%; Pol beta inh: 2%; PI5P4K alpha inh: -5; Pol iota inh: 79%; Pol kappa inh-1: 2%

How did CCc1ccc(C2=C(C)C(N3CCC(C(=O)NCc4ccc(C)o4)CC3)=NS2(=O)=O)cc1 do in these assays?
FEN1 inhibitor: -3%; Pol beta inh: 6%; Pol iota inh: 3%; Pol kappa inh-1: -10%

Results for CC(C)(C)C(=O)NC1CC2CCCC(C1)N2C(=O)Nc1cccc(Cl)c1 (stereo unspecified) ?
Pol eta inh-1: 3%; FEN1 inhibitor: -12%; Pol beta inh: 2%; PI5P4K alpha inh: -7; Pol iota inh: inconclusive; Pol kappa inh-1: 8%

Results for Cc1ccc(NC(=O)CN(C)C(=O)c2nn(C)c(=O)c3ccccc23)cc1 ?
Pol eta inh-1: -14%; FEN1 inhibitor: -1%; Pol beta inh: 2%; PI5P4K alpha inh: 0; Pol iota inh: 33%; Pol kappa inh-1: 6%

Results for COCCNc1nc(NCc2ccc(NC(C)=O)cc2)c2sc(-c3ccccc3)cc2n1 ?
PI5P4K alpha inh: -21

What do the screens show for `Cc1cc(C)n2nc(C(=O)OCC(=O)c3cc(C)n(CC4CCCO4)c3C)nc2n1` (stereo unspecified)?
Pol eta inh-1: -9%; FEN1 inhibitor: 3%; Pol beta inh: -37%; PI5P4K alpha inh: 0; Pol iota inh: 63%; Pol kappa inh-1: 8%

How did Cc1ccc(-c2cc(C(=O)O)c3cc(Br)ccc3n2)o1 do in these assays?
Pol eta inh-1: 20µM*; FEN1 inhibitor: -14%; Pol beta inh: 22µM*; PI5P4K alpha inh: -69*; Pol iota inh: inconclusive; Pol kappa inh-1: inconclusive; ADP-Glo interf: 0%

Results for O=C(O)CN1C(=O)/C(=C\c2ccccc2OCc2ccc(F)cc2)SC1=S ?
Pol eta inh-1: inconclusive; FEN1 inhibitor: -16%; Pol beta inh: inconclusive; PI5P4K alpha inh: -30; Pol iota inh: inconclusive; Pol kappa inh-1: -27%

What do the screens show for `CCCNC(=O)C1(C)CCCN(Cc2ccc(C(=O)OCC)o2)C1` (stereo unspecified)?
PI5P4K alpha inh: 0

Source: PubChem (National Center for Advancing Translational Sciences (NCATS))
